# Laboratory results reported in PubChem BioAssay (NCI).
# Compounds without any hit were thinned out: in the full panel of roughly 79,000, 15% have a hit. Unmarked numbers belong to inactive results. Activity calls are given as the source filed them. Rule as the data show it: active = growth inhibition above about 70%; inactive = the rest.
# Experiments:
# [1] = NCI Yeast Anticancer Drug Screen. Data for the rad50 strain (AID 155);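 also: 0% = growth of vehicle-only cultures of the same strain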; details: S. cerevisiae rad50 strain growth inhibition; at 50.0 µM; active compounds read high
# Procedure, shortened: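 DNA repair mutant yeast, compound exposure, growth read-out; inhibition is taken relative to vehicle.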
# [2] = NCI Yeast Anticancer Drug Screen. Data for the mec2-1 strain (AID 157); details: S. cerevisiae mec2-1 strain, at 50.0 µM, active compounds read high
# Procedure, shortened: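 Compounds were applied to mec2-1 yeast cells. Their growth was then compared with that of vehicle-treated cultures to give growth inhibition.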
# [3] = NCI Yeast Anticancer Drug Screen. Data for the sgs1 mgt1 strain (AID 161);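 also: 0% = growth of cultures given vehicle only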; details: S. cerevisiae sgs1 mgt1 strain, at 50.0 µM, active compounds read high
# Procedure, shortened: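 Growth of a repair-deficient yeast mutant was monitored after compound treatment and expressed as inhibition relative to vehicle-treated cultures.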
# [4] = NCI Yeast Anticancer Drug Screen. Data for the cln2 rad14 strain (AID 165);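 also: 0% = growth equal to vehicle treated cultures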; details: S. cerevisiae cln2 rad14 strain, at 50.0 µM, active compounds read high
# Procedure, shortened: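 Strain: cln2 rad14 yeast, altered in cell cycle control and DNA damage repair. Read-out: growth inhibition vs vehicle.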
# [5] = NCI Yeast Anticancer Drug Screen. Data for the bub3 strain (AID 167); details: S. cerevisiae bub3 mutant strain, at 50.0 µM, active compounds read high
# Procedure, shortened: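 In this screen, a yeast mutant lacking normal mitotic checkpoint function is challenged with compound. Relative growth versus vehicle gives the inhibition value.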
# [6] = NCI Yeast Anticancer Drug Screen. Data for the mlh1 rad18 strain (AID 175); details: S. cerevisiae mlh1 rad18 strain growth inhibition; at 50.0 µM; active compounds read high
# Procedure, shortened: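 A repair-deficient yeast strain is exposed to test compound, and growth is scored relative to vehicle-treated controls.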
SMILES,growth inhibition [1],growth inhibition [2],growth inhibition [3],growth inhibition [4],growth inhibition [5],growth inhibition [6]
C/C=C(/C)C(=O)O[C@H]1CC[C@@]2(C)[C@@H]3CC[C@H]4[C@]5(O)C[C@H](O)[C@@]6(O)[C@@H](CN7C[C@@H](C)CC[C@H]7[C@@]6(C)O)[C@]5(O)C[C@@]42O[C@@]13O,27.1%,-15.9%,18%,0.35%,22.8%,30.6%
CC(C)(C)SCC(NC(=O)OCc1ccccc1)C(=O)O (stereo unspecified),10.8%,1.7%,14.3%,18.9%,4.25%,7%
O=C1Nc2ccccc2C12CNCS2 (stereo unspecified),5.7%,4.55%,-8.6%,-23.4%,-12.8%,8.2%
Cc1cc(C)c(C(=O)O)c(C)c1.[Hg],99.6% (active),99.8% (active),99.7% (active),99.5% (active),99.7% (active),99.7% (active)
CCCCOC(=O)c1ccccc1C(=O)O.[Mn],-38.7%,-11.8%,-6.15%,-12.6%,-29.6%,-3.3%
C=C(C)c1ccccc1 (tested in a mixture with another compound),28%,9.05%,-19.9%,-8.8%,-3.2%,10.6%
CCC[CH2][Sn]([CH2]CCC)([n]1cncn1)[n]1cncn1,92.2% (active),96.1% (active),93.7% (active),78.2% (active),88.5% (active),93.8% (active)
C#CC(=O)[O][Sn]([c]1ccccc1)([c]1ccccc1)[c]1ccccc1,99% (active),99.1% (active),99.3% (active),99.2% (active),98.9% (active),99% (active)
O=C(O)C(O)c1ccc(Cl)cc1 (stereo unspecified),17.7%,-0.65%,-14.8%,-15.1%,16.1%,11.2%
COc1ccc(CN2CCCN(Cc3ccc(OC)cc3)C2c2ccc(N(CCCl)CCCl)cc2)cc1,30.3%,2.4%,43.8%,19.8%,-15.3%,35.8%
O=C(O)c1ccccc1N(CCO)CCCl,-11.2%,-10.4%,-31.4%,21.6%,-14%,-22.8%
O=S=NN(CC(Cl)c1ccccc1)CC(Cl)c1ccccc1 (stereo unspecified),10.1%,-8.5%,19.9%,-47.5%,22.9%,7.7%
O=C1N=NC(Cl)c2ccccc21 (stereo unspecified),-20.6%,-13.5%,-19.1%,2.65%,-17.9%,-10.8%
O=C1Cc2ccccc2C(=O)N1CCN1CCOCC1,4.05%,-14.2%,-3.95%,1.55%,-1.5%,1.55%
[N-]=[N+]=C1C(=O)NN=C1c1ccccc1,-9.6%,-21.9%,-25.4%,0.5%,-17.2%,12.8%
CC1=C[C@H]2O[C@@H]3[C@H](OC(=O)CCl)[C@@H](O)[C@](C)(C2(COC(=O)CCl)CC1)[C@@]31CO1 (stereo partly specified),91.8% (active),92.8% (active),92.7% (active),91.6% (active),92.2% (active),91.2% (active)
CC(=O)Nc1cc(Cl)c([N+](=O)[O-])cc1C,-14.9%,-4.15%,-12.4%,-79.1%,0.75%,11.6%
C[C@@]1(C(=O)c2ccccc2)N(c2ccccc2)[C@@]1(C)C(=O)c1ccccc1,8.9%,8.3%,4.35%,21.8%,16.1%,32.4%
O=[C-]/C=C/c1ccccc1.[C-]#[O+].[C-]#[O+].[Fe+2].[c-]1ccccc1,21.8%,2.5%,5.95%,-3%,-7.1%,7.15%
CC(C)C(O)(C(=O)OCC1=CCN2CCC(O)C12)C(C)O (stereo unspecified),2.55%,0.1%,25.1%,9.55%,12.6%,8.5%
O=C(c1ccccc1)P(C(=O)c1ccccc1)C(=O)c1ccccc1,10.9%,-5.7%,8.2%,-75.7%,-0.05%,-5.1%

SMILES,growth inhibition [1],growth inhibition [2],growth inhibition [3],growth inhibition [4],growth inhibition [5],growth inhibition [6]
CN(N)c1ccc([N+](=O)[O-])cc1[N+](=O)[O-],-5.75%,-39.1%,-29.8%,-6.2%,-3.2%,-39.1%
COc1ccc(C(C#N)C(C)=O)cc1 (stereo unspecified),6.75%,4.85%,12.4%,4.45%,-3.9%,-12.4%
[C-]#[N+]CS(=O)(=O)c1ccc(C)cc1,-17.4%,-11.1%,-7.3%,11.1%,3.85%,1.4%
Cc1ccc(Oc2ccc3c(c2)CN(C)CC3)cc1,93.8% (active),90.5% (active),96.8% (active),74.5% (active),96.6% (active),95.7% (active)
C[C@]12CCC(=O)C[C@@H]1CC[C@@H]1[C@@H]2CC[C@]2(C)[C@@H]3OCCC[C@H]3C[C@@H]12,22.4%,-0.5%,46.5%,14.7%,19.1%,39.2%
COC1C(OC(=O)/C=C/C=C/C=C/C=C\C(=O)O)CCC2(CO2)C1C1(C)OC1CC=C(C)C (stereo unspecified),9.95%,-1%,-19.3%,0.95%,-8.7%,24.1%
COc1ccc([N+](=O)[O-])cc1,23.6%,-5.8%,12.6%,20.9%,1.1%,-20.9%
NC(=O)CCC(N)C(=O)O.[Cl-].[Cl-].[Cl-].[Cl-].[Pt+2] (stereo unspecified),-1.4%,-3.35%,-9.1%,23.9%,8.1%,13%
Cn1cnnc1N,5.4%,5.7%,6.3%,4.4%,13.2%,4.35%
CCOP(=O)(OCC)/C(C#N)=C/c1cccc(OC)c1,57.5%,46.7%,45.6%,16.9%,30.8%,63%
N.N.N.O=[N+]([O-])[O-].O=[N+]([O-])[O-].O=[N+]([O-])[O-].O=[N+]([O-])[O-].[Co+3],11.6%,20.7%,25.5%,31.3%,11.8%,-1.35%
CC(=O)Nc1cc([As](C)(=O)O)ccc1O,-10.3%,1.75%,1.95%,-41.5%,-9.65%,-1.85%
CC[N+](C)(C)c1ccc(C)c(OC(=O)NC)c1,-4.35%,-11.2%,-0.2%,-24.8%,15.3%,-0.45%
O=C1CCCCC1CN1CCCCC1 (stereo unspecified),4.8%,-3.2%,-2.45%,-3.25%,3.45%,1.25%
Cc1ccc(-c2cc(C)n(C)[n+]2C)cc1,8.05%,7.05%,8.7%,-20.9%,9.6%,-3.05%
CC(C)CN(CC(C)C)[N+](=O)[O-],-6.25%,1.45%,-17.8%,4.05%,6.05%,-12.7%
O=C(c1ccccc1)c1ccc2n[se]nc2c1,-32.4%,10.2%,18.2%,4.65%,17.1%,25.5%
CNC(Cc1ccccc1)c1ccc(O)c(OC)c1 (stereo unspecified),-0.5%,-15.6%,-7.35%,-35%,5.05%,0.75%
CCCCCCCCCCCCCC(=O)O.[Pb],-4.8%,7.35%,-5.9%,-0.65%,-12.7%,5%
COC12c3ccccc3-c3ccccc3C1[C@@H](C(=O)O)[C@H]2C(=O)O (stereo partly specified),11.2%,1.6%,-11.6%,-14%,-24.4%,-10.3%
